# Records with an inconclusive call do not appear. A call without a number means that no potency is given here. Calls of active or inactive are those of the source. The call rests on the fitted dose curve; in most records, active means well fitted cell-killing curve with a large enough effect in the repeat runs; inconclusive means weak or mixed curves, or effect the other way; inactive means flat fitted curve, though single readings scatter.
# Assay: qHTS assay to identify small molecule agonists of the androgen receptor (AR) signaling pathway in the presence of an antagonist - cell viability counter screen (AID 1259379); further: nearly all actives have a fitted effect of over 25% in size
# Conditions: MDA-kb2 viability, CellTiter-Fluor, 16 h; series mostly up to 92.4 µM
# How it was run: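 Cytotoxicity is assessed by CellTiter-Fluor in MDA-kb2 cells carrying an MMTV-driven luciferase reporter. Cells receive 3.0uM nilutamide plus compounds at 15 concentrations and incubate 16 hr at 37C without CO2 before fluorescence reading.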
# Potency means the concentration at half of the fitted maximal effect.
row,SMILES,Potency
1,CCC[CH2][Sn]([CH2]CCC)([CH2]CCC)[O][Sn]([CH2]CCC)([CH2]CCC)[CH2]CCC,0.475 µM (active)
2,CSSC,inactive
3,OCC(Br)CBr (stereo unspecified),inactive
4,O=Cc1ccccc1,inactive
5,O=[N+]([O-])c1ccc(Cl)c(Cl)c1Cl,inactive
6,CCC1COC(Cn2cncn2)(c2ccc(Cl)cc2Cl)O1 (stereo unspecified),inactive
7,C#CC1(O)CCCCC1,inactive
8,COC(=O)/C=C(\C)OP(=O)(OC)OC,inactive
9,CCC[CH2][Sn]([CH2]CCC)([O]C(C)=O)[O]C(C)=O,0.978 µM (active)
10,Clc1ccc(C2(Cn3cncn3)OCCO2)c(Cl)c1,inactive
11,[O]=[Cr][O][Cr]=[O],inactive
12,Nc1cc(Cl)ccc1Cl,inactive
13,CCOP(=O)(OCC)Oc1cc(C)nc(C(C)C)n1,inactive
14,CC(C)[C@@H](Nc1ccc(C(F)(F)F)cc1Cl)C(=O)OC(C#N)c1cccc(Oc2ccccc2)c1 (stereo partly specified),inactive
15,CC1CN1 (stereo unspecified),inactive
16,CC(C)c1c(CN(C)C(C)Cc2ccccc2)n(C)n(-c2ccccc2)c1=O (stereo unspecified),inactive
17,CNC(=O)Oc1cc(C)cc(C(C)C)c1,inactive
18,CCCCCCC[CH2][Sn]([Cl])([Cl])[CH2]CCCCCCC,inactive

row,SMILES,Potency
1,CSC1=N[C@@](C)(c2ccccc2)C(=O)N1Nc1ccccc1,30.6 µM (active)
2,C[C@]12CC[C@H]3[C@@H](CCC4=CC(=O)CC[C@@H]43)[C@@H]1CC[C@@H]2OC(=O)CCc1ccco1,inactive
3,N#Cc1ccc(N(CC(N)=O)CC(F)(F)F)cc1C(F)(F)F,inactive
4,O=C(N[C@@H]1N=C(c2ccccc2F)c2cccc3c2N(CC3)C1=O)c1cc2ccccc2[nH]1,inactive
5,O=[N+]([O-])c1ccc(CCl)cc1,inactive
6,C=CCOC(=O)c1ccccc1N,inactive
7,CC(C)C(Nc1ccc(C(F)(F)F)cc1Cl)C(=O)OC(C#N)c1cccc(Oc2ccccc2)c1 (stereo unspecified),inactive
8,COC(=O)c1ccccc1S(=O)(=O)NC(=O)Nc1nc(C)nc(OC)n1,inactive
9,Cc1ccc([N+](=O)[O-])[c]2c1[O][Hg]2,13.3 µM (active)
10,Cc1ccn2nc(S(=O)(=O)Nc3c(F)cccc3F)nc2n1,inactive
11,c1ccc2nc(N3CCNCC3)ccc2c1,inactive
12,Oc1cc(Cl)c(Cl)c(Cl)c1Cl,59.7 µM (active)
13,CCC(C)Br (stereo unspecified),inactive
14,C#CCC1=C(C)C(OC(=O)C2C(C=C(C)C)C2(C)C)CC1=O (stereo unspecified),inactive
15,COCCC#N,inactive
16,CCC[CH2][Sn]([CH2]CCC)([CH2]CCC)[CH2]CCC,13.7 µM (active)
17,Cc1cnc2c(C(=O)O)c(Cl)ccc2c1,inactive

# Assay: qHTS assay to identify small molecule agonists of the estrogen receptor beta (ER-beta) signaling pathway - cell viability counter screen (AID 1259380); further: nearly all actives have a fitted effect of over 30% in size
# Conditions: ER-beta-bla HEK293T viability, CellTiter-Glo luminescence, 16 h; series mostly up to 92.4 µM
# How it was run: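 Cytotoxicity is measured in parallel with the reporter screen: after 16 hr compound exposure at 37C and a 2 hr LiveBLAzer step, CellTiter-Glo is added to the same ER-beta-UAS-bla HEK293T wells and luminescence read after 30 min.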
row,SMILES,Potency
1,CCC[CH2][Sn]([CH2]CCC)([CH2]CCC)[O][Sn]([CH2]CCC)([CH2]CCC)[CH2]CCC,1.06 µM (active)
2,CSSC,inactive
3,OCC(Br)CBr (stereo unspecified),inactive
4,O=Cc1ccccc1,inactive
5,CCC1COC(Cn2cncn2)(c2ccc(Cl)cc2Cl)O1 (stereo unspecified),inactive
6,C#CC1(O)CCCCC1,inactive
7,COC(=O)/C=C(\C)OP(=O)(OC)OC,inactive
8,CCC[CH2][Sn]([CH2]CCC)([O]C(C)=O)[O]C(C)=O,0.276 µM (active)
9,Clc1ccc(C2(Cn3cncn3)OCCO2)c(Cl)c1,inactive
10,[O]=[Cr][O][Cr]=[O],inactive
11,Nc1cc(Cl)ccc1Cl,inactive
12,CCOP(=O)(OCC)Oc1cc(C)nc(C(C)C)n1,inactive
13,CC(C)[C@@H](Nc1ccc(C(F)(F)F)cc1Cl)C(=O)OC(C#N)c1cccc(Oc2ccccc2)c1 (stereo partly specified),inactive
14,Clc1ccc(C(Cl)(Cl)Cl)cc1Cl,inactive
15,CC1CN1 (stereo unspecified),inactive
16,CC(C)c1c(CN(C)C(C)Cc2ccccc2)n(C)n(-c2ccccc2)c1=O (stereo unspecified),6.68 µM (active)

row,SMILES,Potency
1,C[C@]12CC[C@H]3[C@@H](CCC4=CC(=O)CC[C@@H]43)[C@@H]1CC[C@@H]2OC(=O)CCc1ccco1,inactive
2,N#Cc1ccc(N(CC(N)=O)CC(F)(F)F)cc1C(F)(F)F,inactive
3,O=C(N[C@@H]1N=C(c2ccccc2F)c2cccc3c2N(CC3)C1=O)c1cc2ccccc2[nH]1,inactive
4,BrCC(Br)(Br)Br,inactive
5,O=[N+]([O-])c1ccc(CCl)cc1,inactive
6,C=CCOC(=O)c1ccccc1N,30.8 µM (active)
7,CC(C)C(Nc1ccc(C(F)(F)F)cc1Cl)C(=O)OC(C#N)c1cccc(Oc2ccccc2)c1 (stereo unspecified),inactive
8,COC(=O)c1ccccc1S(=O)(=O)NC(=O)Nc1nc(C)nc(OC)n1,inactive
9,Cc1ccc([N+](=O)[O-])[c]2c1[O][Hg]2,4.22 µM (active)
10,Cc1ccn2nc(S(=O)(=O)Nc3c(F)cccc3F)nc2n1,inactive
11,c1ccc2nc(N3CCNCC3)ccc2c1,23.7 µM (active)
12,CCC(C)Br (stereo unspecified),inactive
13,CCC[CH2][Sn]([CH2]CCC)([CH2]CCC)[CH2]CCC,27.3 µM (active)
14,COP(=O)(OC)Oc1ccc([N+](=O)[O-])cc1,inactive
15,Cc1cnc2c(C(=O)O)c(Cl)ccc2c1,inactive

# Source: PubChem BioAssay (Tox21)
